Experimental data from article PMC8384837, “Expanding the binding specificity for RNA recognition by a PUF domain”.

These sequences were tested against PUM1 PUF domain R4-WAV (Homo sapiens, UniProt Q14671 828-1176, N971W;H972A;Q975V) (assay: yeast three-hybrid, YBZ-1, SC-Leu-His + 0.5 mM 3-AT, 4 days). Settings: tags: N-Gal4 AD-HA kept; label: inside an RPR1-promoter hybrid RNA with tandem MS2 sites; ssRNA.
Procedure, shortened: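 The interaction score is the log change in variant frequency from input to selection. Scores were computed in log2 with a pseudocount of 1 for absent variants, using Illumina sequencing of PCR-amplified repeat regions. The input came from four days on SC-Leu and the selection from four days on SC-Leu-His + 0.5 mM 3-AT. The cells were strain YBZ-1 (LexA–MS2 coat fusion, HIS3 reporter) co-expressing Pumilio-1 PUF domain libraries and matching RNA elements from a centromeric plasmid.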

PUM1 PUF domain R4-WAV, sequence (Q14671 828-1176 N971W/H972A/Q975V): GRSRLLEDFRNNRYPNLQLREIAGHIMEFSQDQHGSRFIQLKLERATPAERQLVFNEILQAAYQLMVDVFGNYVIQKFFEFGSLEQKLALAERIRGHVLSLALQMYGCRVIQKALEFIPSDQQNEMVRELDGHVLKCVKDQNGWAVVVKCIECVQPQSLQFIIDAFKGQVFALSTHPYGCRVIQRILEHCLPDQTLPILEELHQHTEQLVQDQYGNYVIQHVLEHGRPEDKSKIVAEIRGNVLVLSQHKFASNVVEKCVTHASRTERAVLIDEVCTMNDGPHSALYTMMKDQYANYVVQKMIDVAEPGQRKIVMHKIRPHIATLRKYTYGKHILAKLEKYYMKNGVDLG

Row | Sequence | binding signal
1 | GGCUAGAACUAGUGGAUCCCCCGGCGCCCGGCGGCUCGAGCCCGGGUAAGUGUACAUAGUCUGCAUGCCGCCGGGCGCCAUGCCUGCAGGUCGACUCUAGAAAACAUG | 2.23 log2 enrichment (interaction score)
2 | GGCUAGAACUAGUGGAUCCCCCGGCGCCCGGCGGCUCGAGCCCGGGUAAGUGUAUAUAGUCUGCAUGCCGCCGGGCGCCAUGCCUGCAGGUCGACUCUAGAAAACAUG | 5.71 log2 enrichment (interaction score)
3 | GGCUAGAACUAGUGGAUCCCCCGGCGCCCGGCGGCUCGAGCCCGGGUAAGUGUAAAUAGUCUGCAUGCCGCCGGGCGCCAUGCCUGCAGGUCGACUCUAGAAAACAUG | 2.33 log2 enrichment (interaction score)
